# The full list was thinned out, with hits kept by preference.
# Tb PYK inh: T. brucei pyruvate kinase inhibition. TbPYK enzyme, Kinase-Glo Plus ATP luminescence, 45 min. actives 0.12% (n = 410,000). Q57TT1. Potency, µM (highest dose often 76.8 µM), actives largely listed as inhibitors; note: nearly all actives have a fitted effect of over 50% in size
#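 T. brucei PYK with substrate was exposed to pin-transferred compounds across a concentration series, then started with 130 uM ADP (final). After 45 min at room temperature, Kinase-Glo Plus luminescence was read, normalized and curve-fitted.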
# LmPK inhibitor: blocks Leishmania mexicana pyruvate kinase activity | actives 0.37% (n = 290,000) | Q27686 | Potency, µM (top dose mostly 57.5 µM), actives largely listed as inhibitors | purified LmPK, Kinase-Glo ATP luminescence, 1 h
# Target sequence (Q27686 whole entry, looked up): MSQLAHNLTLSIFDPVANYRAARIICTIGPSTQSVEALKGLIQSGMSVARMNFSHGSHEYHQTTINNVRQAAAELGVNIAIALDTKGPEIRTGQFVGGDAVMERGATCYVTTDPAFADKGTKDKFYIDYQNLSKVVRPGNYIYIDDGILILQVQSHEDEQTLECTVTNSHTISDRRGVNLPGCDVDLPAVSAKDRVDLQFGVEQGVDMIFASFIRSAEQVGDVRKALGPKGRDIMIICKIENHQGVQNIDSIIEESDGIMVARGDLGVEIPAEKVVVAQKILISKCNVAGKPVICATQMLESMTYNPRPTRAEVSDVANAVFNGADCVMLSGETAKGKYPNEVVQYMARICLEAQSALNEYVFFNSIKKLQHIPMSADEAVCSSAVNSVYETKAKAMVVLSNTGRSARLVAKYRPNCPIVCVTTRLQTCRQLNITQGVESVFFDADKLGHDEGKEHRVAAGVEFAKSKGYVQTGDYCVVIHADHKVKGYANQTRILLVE
#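 0.1 nM LmPK, 0.5 mM PEP, 0.1 mM ADP; 50 mM imidazole pH 7.2, 7 mM MgCl2, 50 mM KCl; 1 h RT. Kinase-Glo luminescence readout, normalized to no-enzyme (full inhibition) and uninhibited wells.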
# CHX counter: counter-screen for Shiga toxin inhibitors: cycloheximide protein synthesis inhibition; cell reporter, cycloheximide protein synthesis inhibition counterscreen; actives 12% (n = 300,000); max response, %; in the data active = max response mostly above about 13%, no sharp cut-off; inactive = mostly below about 14%; note: read at 38.3 µM for the half of the compounds with a filed dose
# Shiga inhibitor: blocks Shiga toxin action in Vero cells | Vero cells, Shiga toxin protein synthesis inhibition reporter | inhibition, % at 38.7 µM | actives 9.2% (n = 290,000) | AID 2315; in the data active = inhibition mostly above about 28%, no sharp cut-off; inactive = mostly below about 43%
# Sm TGR block: S. mansoni TGR enzyme inhibition. Q962Y6. purified TGR, DTNB reduction, TNB absorbance 405 nm. Potency, µM (highest dose often 114 µM), usual class: inhibitors. actives 3% (n = 360,000). AID 485364; note: nearly all actives have a fitted effect of over 60% in size
#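 Kinetic colorimetric format: TGR-catalysed, NADPH-driven DTNB reduction monitored via TNB absorbance. Enzyme dispensed at 20 nM; compound exposure 15 min at room temperature before reaction start.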
# FBPA Giardia inh: blocks Giardia fructose-bisphosphate aldolase activity; AID 2451; Potency, µM (titrated, usually from 59.6 µM), most hits filed as inhibitors; purified Giardia FBPA; A8B2U2; actives 0.71% (n = 290,000); note: nearly all actives have a fitted effect of over 55% in size
#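 40 nM FBPA preincubated 10 min at RT with compound (up to 57.5 uM final), then substrate plus GAPDH/TPI/NAD/arsenate coupling and diaphorase/resazurin added. Fluorescence read after 20 min at RT, 525/598 nm.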
# A number is an active result; . = inactive; ? = inconclusive; / = no result given; [ ] = remark or other dose. Unless noted, calls come from the whole dose curve; as a rule, active = well fitted curve in the direction sought with a large enough effect; inconclusive = small, poorly fitted or top-dose-only effect, or another doubt; inactive = no such curve, though single readings can be large; an effect the other way counts as inactive or inconclusive.
SMILES,Tb PYK inh,LmPK inhibitor,CHX counter,Shiga inhibitor,Sm TGR block,FBPA Giardia inh
CCOC(=O)CNC(=O)CSc1nnc(NC(=O)c2ccccc2Cl)s1,.,.,29,59,.,.
COc1ccc(-n2c(SCC(=O)Nc3cc(C)on3)nc3c(c2=O)SC(C)C3)cc1 (stereo not drawn),.,/,/,/,/,/
COc1ccccc1OCc1cc(C(=O)N2CCN(C)C(c3ccccc3)C2)no1 (stereo not drawn),.,.,59,81,.,/
O=C(CSc1nnc(C2COc3ccccc3O2)o1)N1CCCC1 (stereo not drawn),.,.,47.5,51.7,.,.
CS(=O)(=O)N(CC(=O)Nc1ccc2c(c1)OCCO2)Cc1ccccc1,.,.,.,.,.,.
O=C(NCCOc1ccccc1)c1cncc(Br)c1,.,.,45,78,.,.
COc1ccc(CCNc2ncccc2C#N)cc1OC,.,.,44.4,87.7,.,.
COc1ccc(C2=CSC(/N=C/c3ccc(F)cc3)=NN2)cc1,.,.,30.4,.,.,.
OCC#CCSc1nnc(-c2ccccc2Br)o1,.,.,27,.,.,.
Cc1nnc(SCC(=O)N2CCCCC2)s1,.,.,17.6,33.8,.,.
CC(Sc1nnnn1C)C(=O)Nc1cc(S(=O)(=O)N2CCCCC2)ccc1Cl (stereo not drawn),.,/,/,/,.,/
Cc1cc(NC(=O)c2cc3cc([N+](=O)[O-])ccc3s2)no1,.,/,/,/,/,/
O=C(O)Cc1c(O)ccc2ccccc12,.,.,.,.,.,.
O=c1oc2ccc(Cl)cc2cc1-c1ccccc1,.,.,.,.,.,.
O=C(Nc1ccc(Cl)cc1)N1CCC(c2nc(-c3ccccc3Cl)no2)CC1,.,.,.,.,.,.
COc1cccc(C2CCCCN2Cc2nc(-c3ccc(C)o3)oc2C)c1 (stereo not drawn),.,.,31.4,78.8,.,.
O=C(NCc1ccc(F)cc1)N1CCc2ccccc2C1,.,.,36.3,.,.,.
COc1cc(OC)nc(NC(=O)NS(=O)(=O)c2ccccc2Cl)n1,.,.,.,.,.,.
CCCCCCCCN1C(=O)[C@H](CC(=O)NCCCOCCCC)C[C@@]2(C(=O)OC)CCCCC=C12,.,/,/,/,/,/
O=C(C1=C[C@@H](c2ccccc2)C[C@@H](OCCCCO)O1)N1CCOCC1,.,.,.,.,39.8µM,.
CCCN1C(C(=O)c2ccccc2)=C(OC(=O)C(C)(C)C)c2ccccc2S1(=O)=O,.,/,/,/,.,/
COC(=O)[C@H]1CC2(CC=C(C)C)C(=O)[C@@](CC=C(C)C)(C(=O)C(C(=O)c3ccccc3)=C2OC)C1(C)C (tested in a mixture with another compound),/,/,/,/,/,.
O=C(CCNC(=O)C1CCN(S(=O)(=O)c2ccc(F)cc2)CC1)Nc1ccccc1,.,.,.,.,.,/
COc1ccc(Cn2c(SCc3ccc(C(=O)NC(C)c4ccccc4)cc3)nc3cccnc32)cc1 (stereo not drawn),.,/,/,/,.,/
COCCN1C(=O)C(O)=C(C(=O)c2cccs2)C1c1ccccc1 (stereo not drawn),.,.,.,.,.,.
SMILES,Tb PYK inh,LmPK inhibitor,CHX counter,Shiga inhibitor,Sm TGR block,FBPA Giardia inh
O=C(O)/C=C/c1cn(-c2ccccc2)nc1-c1ccccc1,.,.,.,.,?,.
NC(=O)CSc1nc2scc(-c3ccco3)c2c(=O)n1-c1ccccc1,?,?,.,.,?,.
O=C(C1=NN[C@@H]2C(=O)N(c3cccc(C(F)(F)F)c3)C(=O)[C@H]12)C(c1ccccc1)c1ccccc1,.,.,.,.,.,.
Cc1ccccc1CC(=O)N1CCCC(CCC(=O)N2CCN(c3ccccn3)CC2)C1 (stereo not drawn),.,.,.,.,.,.
Cc1nn(C)cc1CN(C)C(=O)C1CCC(=O)N(CCc2cccc(F)c2)C1 (stereo not drawn),.,/,/,/,/,/
Cc1ccc(F)c(C2C3C=CCC(C)C3C(=O)N2Cc2ccccc2)c1 (stereo not drawn),/,/,.,.,/,.
COc1ccccc1/C=C/C=N/NC(=O)c1ccccn1,.,.,23,56,.,.
Cn1c2c(c(=O)n(C)c1=O)C(c1ccccc1F)C(C#N)=C(N)O2 (stereo not drawn),.,.,.,.,.,.
CCOC(=O)Cn1nc(-c2ccc(Cl)cc2)cc1N,.,.,38,92,.,.
O=C(CN1CCC(n2nnc3cc(C(F)(F)F)ccc32)CC1)Nc1ccc2c(c1)OCCO2,.,.,46,.,.,.
Cc1ccc(C)c(/C(O)=C2/C(=O)C(=O)N(CCN3CCOCC3)C2c2ccc(C)o2)c1 (stereo not drawn),.,.,.,.,?,.
CCc1ccc(Cn2c(CNS(=O)(=O)c3ccc([N+](=O)[O-])cc3)nc3cccnc32)cc1,.,/,/,/,.,/
NC(=O)CSc1ncc2c(n1)-c1ccccc1N(Cc1cccc(F)c1)S2(=O)=O,.,/,/,/,.,/
COc1ccc(C(=O)CNc2ccccc2CO)cc1,.,.,42,111,.,.
O=C(CCC1CCCCC1)Nc1nncs1,.,.,.,.,.,.
Cc1ccc(Nc2nc(CSc3nnc(-c4ccc(F)cc4)n3C)cs2)cc1,.,.,32,123,.,.
COCCCNC(=O)C1CCN(C(=O)c2oc3cc4sc(N(C)C)nc4cc3c2C)CC1,.,.,35.8,60.5,.,.
CN1C(C(=O)NCC2CC2)CC2Cn3c(nc4cc5ccccc5cc43)C21 (stereo not drawn),.,.,.,.,.,.
Cc1cccc(OCC(=O)Nc2ccc3c(c2)nc(CCN2CCCCC2)n3C)c1,.,.,.,.,.,.
CCN=c1scc(C)n1/N=C/c1cc(Br)c(O)c(Br)c1,.,.,.,32,?,.
O=C(/C=C/c1ccco1)NC(=S)Nc1cccc(-c2nc3ccccc3o2)c1,.,.,.,.,.,.
COC(=O)c1nc2ccc(C)cn2c1F,.,.,19,.,.,.
CCN1C(=O)c2ccccc2Sc2ccc(NC(=O)c3ccc(C)c(F)c3)cc21,.,/,/,/,.,/
CC(C)Sc1nnc(-c2c[nH]c3ccccc23)n1C,.,.,50.2,121.4,.,.
Cn1c(O)c(N=Nc2ccccc2[N+](=O)[O-])c2ccccc21,.,.,31,75,.,.
O=C(NC(=S)Nc1ccc(N2CCOCC2)cc1)c1ccccc1,.,.,.,.,16µM,.
O=C(N/N=C\c1cn(-c2ccccc2)nc1-c1ccccc1)c1ccc(Br)o1,.,.,14.4,79.8,.,.
CCCCCCCC/C=C\CCCCCCCC(=O)OC[C@@H](O)[C@H]1OC[C@H](O)[C@H]1O,.,/,/,/,/,/
CCCCCCCNC1=CC(=O)CC(c2ccco2)C1 (stereo not drawn),.,.,19,.,.,.
